Test results as given in PubChem BioAssay (NCI).
About 83,000 compounds went through this panel and 20% of them were active in at least one assay; those are over-represented in the sample as a whole.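 Results are percent growth after 48 hours of single-concentration exposure. 100 means growth as in untreated cells, lower positive values show inhibition; negative values down to -100 show cell death.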 Calls of active or inactive are those of the source. How the source made its calls: active means growth percent below 10; inactive means the rest.

tested on: HL-60(TB) leukemia; assay: NCI-60 one-dose screen, 48 h (100 = growth as untreated, 0 = no growth, -100 = all killed); details: 10 µM unless noted

SMILES	growth
COc1cc2nc3cc([N+](=O)[O-])ccc3c(NCCCNCC(C)(C)O)c2cc1OC	-0.733% (active)
CC(C)(C)C(=O)Nc1nc2c(s1)CCc1ccn(S(=O)(=O)c3ccccc3)c1-2	70% (inactive)
CCN(CC)CCCC(C)Nc1ccnc2ccc(Oc3ccccc3)cc12 (stereo not given)	72.6% (inactive)
Cc1ccc(S(=O)(=O)n2cc(C(=O)C(=O)N3CCCCC3)c3ccccc32)cc1	85% (inactive)
CN1CCN(Cc2ccc(NC(=O)c3cncc(C#Cc4ccc(N)nc4)c3)cc2C(F)(F)F)CC1	-38.5% (active)
COc1cc(NC(=O)CCSc2nc3ccccc3c(=O)n2Cc2ccccc2)cc(OC)c1OC	104% (inactive)
Cn1c2ccccc2c2c3c(c4c5cc(Br)ccc5n(C)c4c21)C(=O)N(O)C3=O	-33.2% (active)
CCSc1ccc([C@@H]2[C@@H](N)C(=O)N2c2cc(OC)c(OC)c(OC)c2)cc1	-40.5% (active)
CN1CCN(Cc2ccc(NC(=O)c3cncc(C#Cc4cncc5ncccc45)c3)cc2C(F)(F)F)CC1	-3.29% (active)
O=C([O][Sn]([O]C(=O)c1ccccn1)([c]1ccccc1)[c]1ccccc1)c1ccccn1	68.5% (inactive)
Cc1c(Cl)cccc1C(=O)Nc1nc2c(s1)CN(C(=O)Nc1cccc(C(F)(F)F)c1)CC2	6.4% (active)
O=[N+]([O-])c1cc(Br)cc2c1[nH]c1ccc(Br)cc12	85% (inactive)
Cc1ccc(NC(=O)c2[nH]c(SCCN(C)C)nc2-c2ccc(F)cc2)cc1Nc1ccc2ncn(C)c(=O)c2c1	19.3% (inactive)
COc1cc2c(cc1OC)C1CCN3C(=O)CCC3N1CC2 (stereo not given)	126% (inactive)
C#CCOc1cccc(-c2ncnc3cc(NC(=O)C=C)ccc23)c1	16.9% (inactive)
Cc1cn(-c2cc(NC(=O)c3cncc(C#Cc4c(N)ncc5ccc(F)cc45)c3)cc(C(F)(F)F)c2)cn1	9.54% (active)
FC(F)(F)c1cc(-c2nnc3n2N=C(N2CCCC2)CS3)cc(C(F)(F)F)c1	113% (inactive)
CCCCCCCCCCCCCCCCCC1OCC(COC(=O)O[C@]2(CC)C(=O)OCc3c2cc2n(c3=O)Cc3cc4ccccc4nc3-2)O1 (stereo not given in full)	102% (inactive)
CCn1cc(C(=O)N/N=C/c2cccc(F)c2)c(=O)c2cc(F)c(N3CCNC(C)C3)c(F)c21 (stereo not given)	65.5% (inactive)
CCOC(=O)c1c(NC(=S)Nc2ccc([N+](=O)[O-])cc2)sc2c1CCCCC2	70.5% (inactive)

SMILES	growth
CCn1c(SC/C(=N/O)c2ccccc2)nnc1-c1ccccc1	103% (inactive)
Cc1cccnc1NC(=S)Nc1ncccc1C	136% (inactive)
CCOC(=O)C(CSC(c1ccccc1)(c1ccccc1)c1ccccc1)NC(=O)C(CSC(c1ccccc1)(c1ccccc1)c1ccccc1)NC(c1ccccc1)(c1ccccc1)c1ccccc1 (stereo not given)	118% (inactive)
O=C1CSC(c2ccccc2Cl)N1c1nnc(-c2ccncc2)o1 (stereo not given)	95.2% (inactive)
O=C(CCl)Oc1ccc(OC(=O)CCl)cc1	8.83% (active)
CN(C)C(=O)c1cc2cnc(Nc3ccc(-c4csc5c(=O)cc(N6CCNCC6)oc45)cc3)nc2n1C1CCCC1	-21% (active)
CC(/C=C/C=C(\C)[C@H](O)[C@H](C)C(=O)O[C@H]1C[C@H](C)C=C2C=C[C@@]3(C)O[C@@H](O)CC(=O)[C@]3(C)[C@H]21)=C\C=C\C(=O)O	34% (inactive)
CC(C)[O-].CC(C)[O-].CN(CCN(C)Cc1cc(F)cc(F)c1[O-])Cc1cc(F)cc(F)c1[O-].[Ti+4]	5.88% (active)
CN[C@@H]1C[C@H]2O[C@@](C)([C@@H]1OC)n1c3ccccc3c3c4c(c5c6ccccc6n2c5c31)C(=O)N[C@H]4O	-40.8% (active)
CCN(CC)Cc1cc(Nc2cc(C(F)(F)F)c(C#N)c3nc4ccccc4n23)ccc1O	-10.9% (active)
CCOC(C)=N	78.7% (inactive)
NNc1ncnc2nc[nH]c12	35.3% (inactive)
NC(=O)c1cccc(-c2cc(C(N)=O)ccc2Cl)c1	-22.7% (active)
COc1ccc2c(c1)O/C(=C\c1ccc([N+](=O)[O-])o1)C2=O	-17.7% (active)
C=C/C(C)=C/C[C@]1(C)[C@H](C)[C@@H](OC(=O)CCC)[C@H](O)[C@@]23C(=C[C@H](OC)C[C@@H]12)[C@@H](OC(=O)CCC)O[C@H]3OC(C)=O	-43.9% (active)
CCNc1ncnc2c1cnn2C1CCCO1 (stereo not given)	92.5% (inactive)
CC1=CC2c3oc(-c4ccccc4)c(C(=O)c4ccccc4)c3CNC2C=C1 (stereo not given)	84.3% (inactive)
CN(Cc1cnc2nc(N)nc(N)c2n1)c1ccc(C(=O)NC(CCC(=O)O)C(=O)O)cc1 (stereo not given)	29.5% (inactive)
COc1ccc(NC2=C(I)C(=O)c3ncccc3C2=O)cc1	-47.5% (active)
O=C1OCC2=C1C(c1cccc(Br)c1)c1cc3c(cc1N2CCO)CCC3 (stereo not given)	-25.5% (active)
